# In paper PMC7862700, “An all-to-all approach to the identification of sequence-specific readers for epigenetic DNA modifications on cytosine”:
# Experiments:
# Assay in all cases: DAPPL (digital affinity profiling via proximity ligation, sequencing); 10 mM Tris-HCl pH 7.5, 50 mM NaCl, 1 mM DTT, 4% glycerol, room temperature, 30 min; GST-TFs on glutathione beads, 16-mer random dsDNA library, 0.1% formaldehyde crosslink after washing; high values mean tight binding
# FLI1 = molecular target: T1, FLI1 (Homo sapiens, UniProt Q01543 1-452); settings: protein: recombinant; tags: N-terminal GST; dsDNA, one strand shown
# T1 sequence: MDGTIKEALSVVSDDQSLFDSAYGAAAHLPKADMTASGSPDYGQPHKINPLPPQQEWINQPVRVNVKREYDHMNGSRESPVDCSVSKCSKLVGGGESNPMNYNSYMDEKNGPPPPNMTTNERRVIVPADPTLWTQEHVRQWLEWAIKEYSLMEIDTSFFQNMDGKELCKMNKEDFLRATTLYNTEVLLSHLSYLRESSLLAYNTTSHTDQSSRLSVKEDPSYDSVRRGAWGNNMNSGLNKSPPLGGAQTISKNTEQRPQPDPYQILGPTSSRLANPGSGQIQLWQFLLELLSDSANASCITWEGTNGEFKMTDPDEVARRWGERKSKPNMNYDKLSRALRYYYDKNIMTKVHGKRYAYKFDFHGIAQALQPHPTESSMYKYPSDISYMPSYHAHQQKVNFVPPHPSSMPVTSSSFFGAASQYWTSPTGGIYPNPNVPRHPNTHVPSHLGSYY
# Procedure, shortened: (§1)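 The binding signal reported is, for every hexamer, its read frequency for a factor over its read frequency for the tag-only sample. Reads came from pools of yeast-expressed, GST-fused human transcription factors on glutathione beads, barcoded with DNA and mixed with that sample, which were incubated with 200 nmole of a random double-stranded 16-mer DNA library in Tris/NaCl/DTT/glycerol buffer at room temperature for 30 min. After washing, the pools were crosslinked with 0.1% formaldehyde, proximity-ligated with BsaI/T4 ligase for 1 h at 37 °C, PCR-amplified and sequenced on an Illumina NextSeq500.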
# ELK1 = molecular target: T2, ELK1 (Homo sapiens, UniProt P19419 1-428); settings: protein: recombinant; tags: N-terminal GST; dsDNA, one strand shown
# T2 sequence: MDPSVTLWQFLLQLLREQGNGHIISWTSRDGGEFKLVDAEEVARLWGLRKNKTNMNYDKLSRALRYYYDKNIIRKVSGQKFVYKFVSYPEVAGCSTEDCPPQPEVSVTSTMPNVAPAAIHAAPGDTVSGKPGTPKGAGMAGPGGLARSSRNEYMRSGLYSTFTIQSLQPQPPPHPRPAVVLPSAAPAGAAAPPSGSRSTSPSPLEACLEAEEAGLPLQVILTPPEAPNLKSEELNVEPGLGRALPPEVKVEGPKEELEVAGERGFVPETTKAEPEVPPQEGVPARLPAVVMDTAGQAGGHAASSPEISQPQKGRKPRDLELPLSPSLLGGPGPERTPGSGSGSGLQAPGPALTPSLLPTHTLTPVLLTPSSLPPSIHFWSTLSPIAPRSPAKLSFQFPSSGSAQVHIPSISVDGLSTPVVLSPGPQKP
# Procedure, shortened: as §1
# GABPA = molecular target: T3, GABPA (Homo sapiens, UniProt Q06546 1-454); settings: protein: recombinant; tags: N-terminal GST; dsDNA, one strand shown
# T3 sequence: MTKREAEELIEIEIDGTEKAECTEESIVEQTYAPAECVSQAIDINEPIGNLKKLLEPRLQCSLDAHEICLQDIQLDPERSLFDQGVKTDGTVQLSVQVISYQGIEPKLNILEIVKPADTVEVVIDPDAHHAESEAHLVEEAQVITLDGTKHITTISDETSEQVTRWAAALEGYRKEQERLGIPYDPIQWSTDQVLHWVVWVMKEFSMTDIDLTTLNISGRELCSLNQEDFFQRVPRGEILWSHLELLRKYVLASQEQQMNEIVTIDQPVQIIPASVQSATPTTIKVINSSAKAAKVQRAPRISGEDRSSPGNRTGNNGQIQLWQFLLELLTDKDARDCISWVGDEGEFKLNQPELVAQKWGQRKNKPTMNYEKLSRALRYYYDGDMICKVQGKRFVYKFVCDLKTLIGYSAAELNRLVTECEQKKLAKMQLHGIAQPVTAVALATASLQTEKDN
# Procedure, shortened: as §1
# ERG = molecular target: T4, ERG (Homo sapiens, UniProt P11308 1-479); settings: protein: recombinant; tags: N-terminal GST; dsDNA, one strand shown
# T4 sequence: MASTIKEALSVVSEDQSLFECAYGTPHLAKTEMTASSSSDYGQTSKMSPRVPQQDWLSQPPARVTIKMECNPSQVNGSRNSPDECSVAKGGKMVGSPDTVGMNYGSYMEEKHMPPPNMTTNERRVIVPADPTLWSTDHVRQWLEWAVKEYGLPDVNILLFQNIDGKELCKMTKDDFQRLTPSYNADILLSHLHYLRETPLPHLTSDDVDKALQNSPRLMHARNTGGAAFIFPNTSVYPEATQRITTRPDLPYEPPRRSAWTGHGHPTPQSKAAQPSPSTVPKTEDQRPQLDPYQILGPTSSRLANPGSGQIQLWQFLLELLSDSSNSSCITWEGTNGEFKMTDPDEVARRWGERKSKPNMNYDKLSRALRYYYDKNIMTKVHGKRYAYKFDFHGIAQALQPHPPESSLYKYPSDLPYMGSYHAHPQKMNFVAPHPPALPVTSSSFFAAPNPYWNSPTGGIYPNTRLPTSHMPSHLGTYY
# Procedure, shortened: as §1
# ELF1 = ELF1 (Homo sapiens, UniProt P32519 1-619); settings: protein: recombinant; tags: N-terminal GST; dsDNA, one strand shown
# Procedure, shortened: as §1
# EHF = molecular target: T5, EHF (Homo sapiens, UniProt Q9NZC4 1-300); settings: protein: recombinant; tags: N-terminal GST; dsDNA, one strand shown
# T5 sequence: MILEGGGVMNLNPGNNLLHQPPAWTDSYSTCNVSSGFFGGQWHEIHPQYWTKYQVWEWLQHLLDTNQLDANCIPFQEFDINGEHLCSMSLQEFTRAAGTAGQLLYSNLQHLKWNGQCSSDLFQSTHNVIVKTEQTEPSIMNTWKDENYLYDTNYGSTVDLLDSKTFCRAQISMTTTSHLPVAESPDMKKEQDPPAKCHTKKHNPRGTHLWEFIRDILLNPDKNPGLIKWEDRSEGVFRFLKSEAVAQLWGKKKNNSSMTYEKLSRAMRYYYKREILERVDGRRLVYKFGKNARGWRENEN
# Procedure, shortened: as §1
# SPI1 = SPI1 (Homo sapiens, UniProt P17947 1-270); settings: protein: recombinant; tags: N-terminal GST; dsDNA, one strand shown
# Procedure, shortened: as §1
# SPIB = SPIB (Homo sapiens, UniProt Q01892 1-262); settings: protein: recombinant; tags: N-terminal GST; dsDNA, one strand shown
# Procedure, shortened: as §1
# ELK3 = molecular target: T6, ELK3 (Homo sapiens, UniProt P41970 1-407); settings: protein: recombinant; tags: N-terminal GST; dsDNA, one strand shown
# T6 sequence: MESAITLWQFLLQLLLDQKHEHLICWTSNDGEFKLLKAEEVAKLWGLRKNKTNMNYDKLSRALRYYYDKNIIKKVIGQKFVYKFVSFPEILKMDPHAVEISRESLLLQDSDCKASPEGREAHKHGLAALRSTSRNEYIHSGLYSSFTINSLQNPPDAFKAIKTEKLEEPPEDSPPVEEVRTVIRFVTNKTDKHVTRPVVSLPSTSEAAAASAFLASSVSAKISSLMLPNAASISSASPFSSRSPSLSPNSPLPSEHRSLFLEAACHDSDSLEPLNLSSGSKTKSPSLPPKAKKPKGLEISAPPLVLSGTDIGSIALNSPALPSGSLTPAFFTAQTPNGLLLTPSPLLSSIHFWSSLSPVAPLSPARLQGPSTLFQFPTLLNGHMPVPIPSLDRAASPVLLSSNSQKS
# Procedure, shortened: as §1
# FEV = molecular target: T7, FEV (Homo sapiens, UniProt Q99581 1-238); settings: protein: recombinant; tags: N-terminal GST; dsDNA, one strand shown
# T7 sequence: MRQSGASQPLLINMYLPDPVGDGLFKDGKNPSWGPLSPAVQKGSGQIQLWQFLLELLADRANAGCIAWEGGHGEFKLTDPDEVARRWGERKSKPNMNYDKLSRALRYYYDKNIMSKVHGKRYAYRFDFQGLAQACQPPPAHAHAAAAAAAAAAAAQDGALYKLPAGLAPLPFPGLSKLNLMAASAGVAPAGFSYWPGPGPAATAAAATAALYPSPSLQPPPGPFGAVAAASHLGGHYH
# Procedure, shortened: as §1
# ETV5 = ETV5 (Homo sapiens, UniProt P41161 1-510); settings: protein: recombinant; tags: N-terminal GST; dsDNA, one strand shown
# Procedure, shortened: as §1
# HSF1 = HSF1 (Homo sapiens, UniProt Q00613 1-529); settings: protein: recombinant; tags: N-terminal GST; chain copies: 3; dsDNA, one strand shown
# Procedure, shortened: as §1
# SPIC = molecular target: T8, SPIC (Homo sapiens, UniProt Q8N5J4 1-248); settings: protein: recombinant; tags: N-terminal GST; dsDNA, one strand shown
# T8 sequence: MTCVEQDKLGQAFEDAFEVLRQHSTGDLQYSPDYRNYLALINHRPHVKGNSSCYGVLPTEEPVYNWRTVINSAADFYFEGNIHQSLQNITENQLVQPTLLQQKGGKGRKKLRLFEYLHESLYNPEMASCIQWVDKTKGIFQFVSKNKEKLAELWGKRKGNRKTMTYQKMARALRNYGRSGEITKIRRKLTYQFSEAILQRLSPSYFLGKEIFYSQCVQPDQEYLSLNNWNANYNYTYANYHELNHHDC
# Procedure, shortened: as §1
# ELF4 = ELF4 (Homo sapiens, UniProt Q99607 1-663); settings: protein: recombinant; tags: N-terminal GST; dsDNA, one strand shown
# Procedure, shortened: as §1
# ELK4 = molecular target: T9, ELK4 (Homo sapiens, UniProt P28324-2 1-405); settings: protein: recombinant; tags: N-terminal GST; dsDNA, one strand shown
# T9 sequence: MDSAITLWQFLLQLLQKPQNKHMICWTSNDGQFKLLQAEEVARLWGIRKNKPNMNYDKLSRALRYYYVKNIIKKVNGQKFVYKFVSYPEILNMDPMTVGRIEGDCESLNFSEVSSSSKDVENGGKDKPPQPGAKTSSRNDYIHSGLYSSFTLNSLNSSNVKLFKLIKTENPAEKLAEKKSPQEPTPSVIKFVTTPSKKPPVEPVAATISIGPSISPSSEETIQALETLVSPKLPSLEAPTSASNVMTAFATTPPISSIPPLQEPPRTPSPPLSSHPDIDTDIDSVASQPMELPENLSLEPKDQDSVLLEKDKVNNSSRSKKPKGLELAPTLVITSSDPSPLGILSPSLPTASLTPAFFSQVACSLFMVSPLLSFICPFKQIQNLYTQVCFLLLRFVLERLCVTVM
# Procedure, shortened: as §1
# ETV2 = molecular target: T10, ETV2 (Homo sapiens, UniProt O00321 1-342); settings: protein: recombinant; tags: N-terminal GST; dsDNA, one strand shown
# T10 sequence: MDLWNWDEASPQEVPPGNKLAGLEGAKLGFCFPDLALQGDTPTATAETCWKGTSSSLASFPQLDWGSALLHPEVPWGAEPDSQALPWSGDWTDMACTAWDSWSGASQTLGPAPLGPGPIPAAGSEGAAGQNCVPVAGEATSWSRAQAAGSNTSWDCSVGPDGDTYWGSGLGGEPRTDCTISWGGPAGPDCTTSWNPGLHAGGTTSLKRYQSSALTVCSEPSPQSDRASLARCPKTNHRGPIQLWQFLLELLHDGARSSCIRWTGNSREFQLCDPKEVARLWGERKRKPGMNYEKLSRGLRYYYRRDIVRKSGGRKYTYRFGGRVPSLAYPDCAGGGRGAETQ
# Procedure, shortened: as §1
# ELF3 = molecular target: T11, ELF3 (Homo sapiens, UniProt P78545 1-371); settings: protein: recombinant; tags: N-terminal GST; dsDNA, one strand shown
# T11 sequence: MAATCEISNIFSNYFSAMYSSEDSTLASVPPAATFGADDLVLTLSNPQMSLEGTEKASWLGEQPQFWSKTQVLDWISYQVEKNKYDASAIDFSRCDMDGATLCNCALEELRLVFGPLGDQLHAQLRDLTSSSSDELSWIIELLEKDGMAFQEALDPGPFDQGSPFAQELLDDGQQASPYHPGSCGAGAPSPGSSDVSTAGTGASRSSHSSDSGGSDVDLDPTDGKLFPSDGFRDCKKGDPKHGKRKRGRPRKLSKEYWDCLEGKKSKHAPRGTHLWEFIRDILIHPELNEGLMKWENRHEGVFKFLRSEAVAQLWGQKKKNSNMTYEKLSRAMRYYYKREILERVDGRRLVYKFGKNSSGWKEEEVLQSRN
# Procedure, shortened: as §1
# ETV1 = ETV1 (Homo sapiens, UniProt P50549 1-477); settings: protein: recombinant; tags: N-terminal GST; dsDNA, one strand shown
# Procedure, shortened: as §1
# Sequence of ETV1 (P50549 whole entry): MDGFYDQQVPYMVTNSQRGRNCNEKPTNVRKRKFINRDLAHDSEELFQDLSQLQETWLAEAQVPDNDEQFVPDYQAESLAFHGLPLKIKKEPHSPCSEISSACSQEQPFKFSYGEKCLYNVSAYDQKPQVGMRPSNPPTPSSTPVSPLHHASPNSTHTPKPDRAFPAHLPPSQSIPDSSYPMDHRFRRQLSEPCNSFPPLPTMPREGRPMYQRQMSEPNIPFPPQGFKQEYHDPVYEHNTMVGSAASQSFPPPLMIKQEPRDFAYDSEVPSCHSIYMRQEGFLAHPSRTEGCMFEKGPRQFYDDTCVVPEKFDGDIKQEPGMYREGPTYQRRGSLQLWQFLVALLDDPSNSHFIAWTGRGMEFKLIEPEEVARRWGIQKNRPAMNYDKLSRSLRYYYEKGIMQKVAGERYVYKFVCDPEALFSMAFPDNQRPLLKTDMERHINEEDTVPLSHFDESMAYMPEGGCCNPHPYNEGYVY
# Sequence of ELF1 (P32519 whole entry): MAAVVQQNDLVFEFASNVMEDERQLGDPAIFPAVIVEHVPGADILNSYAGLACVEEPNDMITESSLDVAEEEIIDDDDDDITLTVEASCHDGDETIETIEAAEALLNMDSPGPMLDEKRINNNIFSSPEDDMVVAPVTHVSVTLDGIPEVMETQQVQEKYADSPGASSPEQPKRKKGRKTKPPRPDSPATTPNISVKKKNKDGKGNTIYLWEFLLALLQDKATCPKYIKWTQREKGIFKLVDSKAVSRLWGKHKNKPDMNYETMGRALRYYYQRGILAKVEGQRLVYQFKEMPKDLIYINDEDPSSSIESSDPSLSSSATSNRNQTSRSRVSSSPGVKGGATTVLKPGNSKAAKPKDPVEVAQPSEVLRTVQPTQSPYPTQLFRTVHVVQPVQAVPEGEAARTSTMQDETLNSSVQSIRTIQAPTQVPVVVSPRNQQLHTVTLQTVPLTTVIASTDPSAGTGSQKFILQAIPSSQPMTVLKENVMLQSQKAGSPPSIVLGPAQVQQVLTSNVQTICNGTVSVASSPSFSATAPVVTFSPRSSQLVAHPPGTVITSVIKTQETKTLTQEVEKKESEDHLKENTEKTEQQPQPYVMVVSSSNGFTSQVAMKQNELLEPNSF
# Sequence of ETV5 (P41161 whole entry): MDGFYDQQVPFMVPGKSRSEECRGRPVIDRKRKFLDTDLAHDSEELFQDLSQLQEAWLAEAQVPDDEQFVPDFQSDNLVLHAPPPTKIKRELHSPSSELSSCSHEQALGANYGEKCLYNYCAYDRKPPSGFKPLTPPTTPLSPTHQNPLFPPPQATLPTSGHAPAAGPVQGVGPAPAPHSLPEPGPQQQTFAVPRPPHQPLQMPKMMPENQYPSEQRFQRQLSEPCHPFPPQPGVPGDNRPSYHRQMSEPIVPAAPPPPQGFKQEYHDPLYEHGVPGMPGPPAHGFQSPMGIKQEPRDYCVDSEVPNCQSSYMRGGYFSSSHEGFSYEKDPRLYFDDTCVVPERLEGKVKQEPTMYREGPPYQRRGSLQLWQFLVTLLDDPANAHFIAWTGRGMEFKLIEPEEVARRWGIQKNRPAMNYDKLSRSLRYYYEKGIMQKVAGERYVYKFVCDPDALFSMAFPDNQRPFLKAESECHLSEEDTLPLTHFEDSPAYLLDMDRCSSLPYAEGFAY
# Sequence of SPIB (Q01892 whole entry): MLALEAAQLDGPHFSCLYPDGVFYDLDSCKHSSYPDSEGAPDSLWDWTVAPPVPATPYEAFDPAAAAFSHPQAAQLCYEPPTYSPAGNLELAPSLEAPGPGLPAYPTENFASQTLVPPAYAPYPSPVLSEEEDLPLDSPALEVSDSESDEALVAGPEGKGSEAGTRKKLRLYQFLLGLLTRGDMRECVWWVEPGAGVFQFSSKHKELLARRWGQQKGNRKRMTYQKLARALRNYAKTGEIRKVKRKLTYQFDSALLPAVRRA
# Sequence of ELF4 (Q99607 whole entry): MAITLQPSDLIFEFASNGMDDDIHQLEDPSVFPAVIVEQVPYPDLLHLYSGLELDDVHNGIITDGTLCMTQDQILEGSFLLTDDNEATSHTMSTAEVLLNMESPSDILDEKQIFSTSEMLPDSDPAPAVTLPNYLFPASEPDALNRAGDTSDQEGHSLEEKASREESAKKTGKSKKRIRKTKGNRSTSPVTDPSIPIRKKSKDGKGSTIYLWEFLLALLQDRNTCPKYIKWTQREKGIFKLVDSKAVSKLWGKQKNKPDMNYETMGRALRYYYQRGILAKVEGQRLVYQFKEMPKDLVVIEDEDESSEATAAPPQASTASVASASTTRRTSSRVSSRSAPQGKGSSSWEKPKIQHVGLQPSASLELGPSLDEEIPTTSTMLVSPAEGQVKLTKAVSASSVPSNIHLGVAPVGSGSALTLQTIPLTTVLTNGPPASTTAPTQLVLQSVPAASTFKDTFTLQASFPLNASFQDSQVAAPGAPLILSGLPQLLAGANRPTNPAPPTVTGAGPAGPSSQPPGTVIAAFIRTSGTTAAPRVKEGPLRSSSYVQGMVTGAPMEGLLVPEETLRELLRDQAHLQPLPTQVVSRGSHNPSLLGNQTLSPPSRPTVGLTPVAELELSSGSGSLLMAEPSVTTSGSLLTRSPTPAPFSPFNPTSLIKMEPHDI
# Sequence of HSF1 (Q00613 whole entry): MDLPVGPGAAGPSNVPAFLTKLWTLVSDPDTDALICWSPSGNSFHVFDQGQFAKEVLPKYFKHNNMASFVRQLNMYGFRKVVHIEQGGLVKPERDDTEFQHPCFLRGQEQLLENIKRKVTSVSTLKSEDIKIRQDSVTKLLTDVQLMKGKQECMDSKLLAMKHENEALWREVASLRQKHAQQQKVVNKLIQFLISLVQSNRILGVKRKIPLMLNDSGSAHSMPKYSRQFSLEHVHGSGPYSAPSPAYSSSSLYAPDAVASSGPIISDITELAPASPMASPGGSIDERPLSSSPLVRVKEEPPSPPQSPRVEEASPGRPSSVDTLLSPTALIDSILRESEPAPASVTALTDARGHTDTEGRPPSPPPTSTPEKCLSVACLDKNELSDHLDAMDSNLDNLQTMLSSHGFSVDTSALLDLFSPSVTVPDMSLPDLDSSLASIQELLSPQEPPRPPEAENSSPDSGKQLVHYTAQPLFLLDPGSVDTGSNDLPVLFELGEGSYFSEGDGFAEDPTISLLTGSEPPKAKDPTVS
sequence,measurement,setting,value
GTTCCC,binding signal,FLI1,"1.36 fold enrichment (6-mer frequency, TF over GST control)"
same,binding signal,ELK1,"1.27 fold enrichment (6-mer frequency, TF over GST control)"
same,binding signal,GABPA,"1.33 fold enrichment (6-mer frequency, TF over GST control)"
same,binding signal,ERG,"1.25 fold enrichment (6-mer frequency, TF over GST control)"
same,binding signal,ELF1,"1.28 fold enrichment (6-mer frequency, TF over GST control)"
same,binding signal,EHF,"1.28 fold enrichment (6-mer frequency, TF over GST control)"
same,binding signal,SPI1,"1.71 fold enrichment (6-mer frequency, TF over GST control)"
same,binding signal,SPIB,"1.37 fold enrichment (6-mer frequency, TF over GST control)"
same,binding signal,ELK3,"1.23 fold enrichment (6-mer frequency, TF over GST control)"
same,binding signal,FEV,"1.27 fold enrichment (6-mer frequency, TF over GST control)"
same,binding signal,ETV5,"1.22 fold enrichment (6-mer frequency, TF over GST control)"
same,binding signal,HSF1,"1.26 fold enrichment (6-mer frequency, TF over GST control)"
same,binding signal,SPIC,"1.38 fold enrichment (6-mer frequency, TF over GST control)"
same,binding signal,ELF4,"1.36 fold enrichment (6-mer frequency, TF over GST control)"
same,binding signal,ELK4,"1.19 fold enrichment (6-mer frequency, TF over GST control)"
same,binding signal,ETV2,"1.12 fold enrichment (6-mer frequency, TF over GST control)"
same,binding signal,ELF3,"1.23 fold enrichment (6-mer frequency, TF over GST control)"
same,binding signal,ETV1,"1.39 fold enrichment (6-mer frequency, TF over GST control)"
